# Reference: PubChem BioAssay AID720624 (Broad Institute, 2013)
# Entries with a potency or affinity are not part of this list. Inconclusive results are not listed. The source made the active and inactive calls.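 How the source made its calls: active means viability loss with half-maximal concentration at most twice the top valid dose, at 8, 24 and 48 hours; inconclusive means timepoint results disagree; inactive means inactive at all three timepoints.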
# Assay: cytotoxicity in SNB-75 CNS cells – cell-based, CellTiter-Glo ATP luminescence, several timepoints, dry powder, mechanism study for HRAS target identification, late-stage follow-up (AID 720624)
# Conditions: SNB-75 viability, 8-48 h; series mostly up to 35 µM
smiles,measurement,value
Cc1onc(C(=O)N2CCN(C(c3ccncc3)c3ccncc3)CC2)c1[N+](=O)[O-],outcome,inactive
